Drawing on PubChem BioAssay (NCATS), this text covers Potency and activity change, negative = cytotoxicity for five molecules.

Inconclusive results are not listed. Entries that show only a call come without a potency. Unmarked numbers belong to inactive results. The source made the active and inactive calls. Calls come from the whole dose curve; as a rule, active = well fitted inhibition curve with a large enough effect; inconclusive = small, poorly fitted or top-dose-only effect; inactive = flat fitted curve, though single readings scatter.

This experiment is described as follows: P-glycoprotein substrates identified in KB-8-5-11 adenocarcinoma cell line, qHTS therapeutic library screen (AID 1346987). Note: nearly all actives have a fitted effect of over 65% in size. The conditions noted are these: KB-8-5-11 (P-gp overexpressing) viability, CellTiter-Glo, 72 h; series mostly up to 44.5 µM. Put shortly:
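KB-8-5-11, a colchicine-selected P-gp-overexpressing KB-3-1 subline, was grown without colchicine for the assay. Cells were seeded at 500 cells/well, dosed in concentration-response and incubated 72 h at 37 degree C, 5% CO2. Viability was read by CellTiter-Glo luminescence.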
For orientation: In qHTS, concentration-response curves come from the screen itself.
Consider `O=C(Nc1ccccc1Cl)c1cnc2ccc(C3CCNCC3)cn12`, for which the Potency entry is “inactive”.
As for `CC(=O)N[C@H]1[C@H](O[C@H]2CC[C@@]3(C)C(CC[C@]4(C)C3CC=C3C5CC(C)(C)CC[C@]5(C(=O)O)C(O)C[C@]34C)C2(C)C)O[C@H](CO[C@@H]2O[C@H](C)[C@H](O)[C@H](O)[C@H]2O[C@@H]2OC[C@@H](O)[C@H](O)[C@H]2O)[C@@H](O)[C@@H]1O` (stereo not given in full), the activity change, negative = cytotoxicity was -2.51% [at 9.29 µM].
As to `COc1cc(CCO)ccc1O[C@@H]1O[C@H](CO)[C@@H](O)[C@H](O)[C@H]1O`, the Potency result was “inactive”.
As for `COC1=CC(=O)O/C1=C(/OC)[C@@H]1O[C@H]1c1ccccc1`, the Potency entry is “inactive”.
Regarding `CCCCCCCCCC(=O)O`, the Potency entry was “inactive”.
